# From PubChem BioAssay AID556 (SRMLSC, 2006)
# Screen size: about 65,000 compounds; about 320 (0.49%) were called active. This is one part of a sample in which actives are shown more often than they occur.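 How the source made its calls: active means the 320 compounds with the highest percent inhibition in the single-dose primary screen, excluding strongly autofluorescent ones (cut at about 32% in these data); inactive means the rest, inconclusive results apart.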
# Test system: diphosphomevalonate decarboxylase (Streptococcus pneumoniae D39)
# Experiment: S. pneumoniae DPM-DC inhibitors, primary screen, biochemical, PK/LDH-coupled NADH fluorescence (AID 556);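 on inhibition: kinetic rate of NADH fluorescence loss reporting ADP formed by the decarboxylase; 0% = full reaction rate with carrier and 100% = no-substrate background rate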
# Details: purified DPM-DC, at 10 µM
# [1] = stronger effect = higher value unless noted
# [2] = measured here: pilot screen trials, stronger effect = higher value
compound,measurement,setting,value
O=C(O)c1cc(S(=O)(=O)N2CCCCCC2)c(Cl)cc1Cl,inhibition,[1],inactive
COc1ccccc1N1CCN(C(=O)c2ccc(S(=O)(=O)N3CCCCC3)cc2)CC1,inhibition,[1],inactive
COC(=O)c1cccc(NC(=O)CN2CCC(NC(=O)c3cc(OC)c(OC)c(OC)c3)CC2)c1,inhibition,[1],inactive
O=C(Nc1cccc2cccnc12)c1cccc(N2C(=O)CCC2=O)c1,inhibition,[1],3% (inactive)
C=C(C)CSc1nc(N)c2c3c(sc2n1)CCC3,inhibition,[1],6% (inactive)
COc1cc(Cl)c(C)cc1NC(=O)CSc1nnc(-c2cccnc2)n1Cc1ccco1,inhibition,[1],inactive
O=C(Nc1ccccc1F)c1cc(S(=O)(=O)N2CCCCC2)cs1,inhibition,[1],inactive
COc1ccc(-c2c(C)nn3c(N4CCC(C(=O)N5CCCCC5)CC4)cc(C)nc23)cc1OC,inhibition,[1],inactive
CCCS(=O)(=O)Nc1c(C(=O)O)[nH]c2ccccc12,inhibition,[1],"8% [measured here: pilot screen trials, stronger effect = higher value]"
same,outcome,[1],inactive
Cc1ccc(C)c(N2CCN(C(=O)CCCCn3c(=O)[nH]c4ccccc4c3=O)CC2)c1,inhibition,[1],inactive
COc1ccc(C(C)=O)cc1COC(=O)Cn1cnc2ccccc2c1=O,inhibition,[1],inactive
O=S(=O)(c1ccc(F)cc1)N1CCN(Cc2ccccc2C(F)(F)F)CC1,inhibition,[1],inactive
CCOc1c(N2CCCCC2)c(=O)c1=O,inhibition,[1],inactive
O=C(CSCc1cccs1)N1CCCC1,inhibition,[1],"0% [measured here: pilot screen trials, stronger effect = higher value]"
same,outcome,[1],inactive
Cc1c2cn[nH]c(=O)c2c(C)n1Cc1ccc(F)cc1,inhibition,[1],inactive
CCS(=O)(=O)n1nc(-c2ccccc2)nc1SCc1ccccc1,inhibition,[1],inactive
CC1=C(C(=O)Nc2ccccc2)C(c2cccs2)C(C#N)=C(SCC#N)N1 (stereo not given),inhibition,stronger effect = higher value,1% (inactive)
same,inhibition,[2],3%
CC1CCCN(Cc2nc3c(c(=O)n(C)c(=O)n3C)n2CC(=O)c2ccccc2)C1 (stereo not given),inhibition,[1],inactive
Cc1cc(Nc2cccc(F)c2)n2ncnc2n1,inhibition,[1],inactive
Cc1cc(C)c(C#N)c(SCc2[nH]nc3c2C(c2ccccc2)C(C#N)=C(N)O3)n1 (stereo not given),inhibition,[1],"0% [measured here: pilot screen trials, stronger effect = higher value]"
same,outcome,[1],inactive
CC(C[N+](C)(C)C)OC(N)=O (stereo not given),inhibition,stronger effect = higher value,1% (inactive)
same,inhibition,[2],0%
CCOC(=O)CSC1=C(C#N)C(c2ccco2)C(C(=O)OCc2ccccc2)=C(C)N1 (stereo not given),inhibition,[1],11% (inactive)
NC(=O)c1ccccc1NC(=O)c1ccccc1F,inhibition,[1],inactive
Cc1nc2ncnn2c(C)c1CCC(=O)N1CCN(C(=O)c2ccco2)CC1,inhibition,[1],inactive
O=C(c1ccccc1)c1ccc(OC(=O)N2CCCC2)cc1,inhibition,[1],inactive
COC(=O)c1ccccc1NC(=O)Cn1nc(C(F)(F)F)c2c1CCC2,inhibition,[1],inactive
CCN=C1SC(CC(=O)Nc2ccc(C)cc2)C(=O)N1CC (stereo not given),inhibition,[1],inactive
Cc1ccccc1Nc1nnc(C)c(=O)[nH]1,inhibition,[1],2% (inactive)
CCSc1nc2c(c(=O)[nH]1)C(c1cccnc1)C(C(=O)OC(C)C)=C(C)N2 (stereo not given),inhibition,[1],"0% [measured here: pilot screen trials, stronger effect = higher value]"
same,outcome,[1],inactive
COc1ccc(NC(=O)CCNC(=O)Cn2ccc3ccccc3c2=O)c(OC)c1,inhibition,[1],"1.5% [measured here: pilot screen trials, stronger effect = higher value]"
same,outcome,[1],inactive
CCOC(=O)CSc1nnc(NC(=O)c2cccc(S(=O)(=O)N3CCCC3)c2)s1,inhibition,[1],inactive
C=CCNC(=O)c1ccc(C)c(Br)c1,inhibition,[1],inactive
CCN(CC)CCNC(=O)C1c2ccccc2C(=O)N(C)C1c1cn(C)c2ccccc12 (stereo not given),inhibition,[1],inactive
COc1ccccc1CNCc1cccs1,inhibition,[1],inactive
COC(=O)c1cc(C(=O)CSc2nc(C)cc(C)n2)ccc1O,inhibition,[1],inactive
CCOC(=O)Cc1csc(NC(=O)CN(C)S(=O)(=O)c2ccc3c(c2)CCC(=O)N3)n1,inhibition,[1],"0% [measured here: pilot screen trials, stronger effect = higher value]"
same,outcome,[1],inactive
COc1ccc(OC)c(CNC(=O)CCc2nc(-c3cccs3)no2)c1,inhibition,[1],inactive
Cc1nnc(SCCCn2c(N3CCCCC3)nc3c2c(=O)[nH]c(=O)n3C)s1,inhibition,[1],"1% [measured here: pilot screen trials, stronger effect = higher value]"
same,outcome,[1],inactive
Cc1ccc(C(=O)OCC(=O)NCc2ccc3c(c2)OCO3)s1,inhibition,[1],14% (inactive)
CCCn1cc(SCC(N)=O)c2ccccc21,inhibition,[1],"0% [measured here: pilot screen trials, stronger effect = higher value]"
same,outcome,[1],inactive
CCCn1c(=O)c2ccccc2n2c(SCC(=O)/C(C#N)=C(\C)N)nnc12,inhibition,[1],34% (active)
C=CCn1c(=O)c2ccccc2n2c(SCC(=O)N3CCCc4ccccc43)nnc12,inhibition,[1],inactive
COC(=O)c1ccccc1NC(=O)CN(Cc1ccccc1)S(C)(=O)=O,inhibition,[1],5% (inactive)
CC(=O)c1ccc(N2C(=NC(=O)C(C)C)SC3CS(=O)(=O)CC32)cc1 (stereo not given),inhibition,[1],14% (inactive)
CCOCCN(C=O)c1cccc(OC)c1,inhibition,[1],inactive
